Among the test systems are RPMI-8226 leukemia; OVCAR-8 ovarian; OVCAR-5 ovarian; OVCAR-4 ovarian; SK-OV-3 ovarian; IGROV1 ovarian; OVCAR-3 ovarian; HS 578T breast; NCI/ADR-RES ovarian; T-47D breast; BT-549 breast; MDA-MB-435 melanoma; SW-620 colon; MCF7 breast; HCT-116 colon; HCC-2998 colon; KM12 colon.
Assay in all cases: NCI-60 one-dose screen, 48 h (100 = growth as untreated, 0 = no growth, -100 = all killed)
Holding throughout (conditions): 10 µM unless noted

This is part of a sample that, as a whole, favours compounds with a hit. Of some 83,000 tested, about 20% had one in any assay.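 Single-concentration screen, 48 h exposure, 96-well plates. Endpoint: percent growth. Below 10 = active.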 Unmarked numbers belong to inactive results. Activity calls are given as the source filed them.

For `N#Cc1c(-c2ccc(F)cc2)nc(N=Nc2c(O)[nH]c3ccc(Cl)cc23)nc1N1CCOCC1`, the growth in the test with RPMI-8226 leukemia is 80.1%; in the test with OVCAR-8 ovarian it was 19.1%; with OVCAR-5 ovarian, 84.5%; with OVCAR-4 ovarian, -37.7% (active); with SK-OV-3 ovarian, 17.2%; in the test on IGROV1 ovarian it was 29.3%. Moreover, the growth in the test on OVCAR-3 ovarian was 21.6%; with HS 578T breast, 15.5%; with NCI/ADR-RES ovarian, 16.4%; with T-47D breast it was 46.7%; with BT-549 breast it was 71.4%; in the test with MDA-MB-435 melanoma it was 67%. Further, the growth in the test on SW-620 colon was 68.9%; with MCF7 breast it was 39.9%; in the test with HCT-116 colon it was 21.4%; in the test with HCC-2998 colon, 96.7%; in the test on KM12 colon, 48.5%.
On to `Cc1ccc(CS/C(=C\c2ccc([N+](=O)[O-])cc2)C(=O)c2ccc(F)cc2)cc1`, for which the growth in the test on RPMI-8226 leukemia is -18.3% (active); with OVCAR-8 ovarian it was 57.1%; in the test on OVCAR-5 ovarian, 97.7%; in the test with OVCAR-4 ovarian it was 60.6%; in the test with SK-OV-3 ovarian, 79.2%; in the test with IGROV1 ovarian, 58.5%. For the same compound, the growth with OVCAR-3 ovarian was 60.1%; in the test with HS 578T breast it was 8.91% (active); with NCI/ADR-RES ovarian, 49.6%; in the test with T-47D breast, 49.6%; in the test with BT-549 breast, 75.8%; in the test on MDA-MB-435 melanoma it was 33.5%. Also, the growth was -11.5% (active) in the test with SW-620 colon; -4.97% (active) in the test with MCF7 breast; -53.1% (active) in the test on HCT-116 colon; 83.7% in the test with HCC-2998 colon; 13.2% with KM12 colon.
For the compound `COc1cc(C(=O)Nc2cc(OC)c3ccn(C)c3c2)cc2c1C[C@]1(C)CC[C@@H](O)C(C)(C)[C@H]1O2`, the growth is -31.1% (active) with RPMI-8226 leukemia; 24.1% in the test with OVCAR-8 ovarian; 55.2% in the test with OVCAR-5 ovarian; 54.8% in the test with OVCAR-4 ovarian; 15.2% with SK-OV-3 ovarian; 25.2% in the test on IGROV1 ovarian. The growth was -14.6% (active) in the test with OVCAR-3 ovarian; -12.5% (active) with HS 578T breast; 13.9% in the test with NCI/ADR-RES ovarian; 19.5% in the test with T-47D breast; 8.8% (active) with BT-549 breast; -36.1% (active) in the test with MDA-MB-435 melanoma. Also, the growth in the test with SW-620 colon was 2.19% (active); with MCF7 breast, 6.32% (active); with HCT-116 colon it was 12.6%; with HCC-2998 colon it was 37.4%; with KM12 colon, 27%.
Turning to `CC[C@]12C=CCN3CC[C@@]4(c5ccc(OC)cc5N(C)[C@H]4[C@@](O)(C(=O)OC)[C@@H]1OC(=O)CCC(=O)O[C@H]1CC[C@H]4[C@@H]5CC[C@H]6CC(=O)CC[C@]6(C)[C@H]5CC[C@]14C)[C@@H]32`, the growth with RPMI-8226 leukemia was 0.329% (active); in the test with OVCAR-8 ovarian, 25.7%; with OVCAR-5 ovarian it was 34.6%; in the test on OVCAR-4 ovarian, 36.6%; with SK-OV-3 ovarian it was 35.3%; in the test with IGROV1 ovarian it was 28.6%. For the same compound, the growth in the test on OVCAR-3 ovarian was 23.8%; in the test on HS 578T breast, 43.4%; in the test on NCI/ADR-RES ovarian, 25.4%; with T-47D breast it was 8.78% (active); in the test on BT-549 breast, 11.6%; in the test on MDA-MB-435 melanoma, 29.4%. Besides, the growth with SW-620 colon was 21.3%; with MCF7 breast, 9.98% (active); in the test on HCT-116 colon it was 9.84% (active); in the test on HCC-2998 colon, 41.4%; in the test on KM12 colon, 22.4%.
`C=C1C(=O)O[C@H]2[C@H]1CC/C(COC(=O)c1cc3ccccc3o1)=C\CC[C@@]1(C)O[C@@H]21`: the growth with RPMI-8226 leukemia was -23.7% (active); in the test with OVCAR-8 ovarian, -12.6% (active); with OVCAR-5 ovarian, -18.8% (active); in the test with OVCAR-4 ovarian it was -10.5% (active); with SK-OV-3 ovarian it was 97.2%; with IGROV1 ovarian, -40.1% (active). Moreover, the growth with OVCAR-3 ovarian was -87.4% (active); in the test on HS 578T breast, -4.65% (active); with NCI/ADR-RES ovarian, 14.2%; with T-47D breast, -48% (active); in the test with BT-549 breast, -32.5% (active); in the test on MDA-MB-435 melanoma it was -35.1% (active). In addition, the growth is -58.2% (active) in the test with SW-620 colon; -31.8% (active) in the test on MCF7 breast; -84.1% (active) with HCT-116 colon; 61.6% in the test with HCC-2998 colon; 26.7% in the test on KM12 colon.
For `O=C1CC23OC(C(O)c4ccccc4N12)C1C(c2ccccc2)=NOC13` (stereo unspecified), the growth in the test with RPMI-8226 leukemia was 28.5%; with OVCAR-8 ovarian it was 70.4%; in the test on OVCAR-5 ovarian it was 81.2%; with OVCAR-4 ovarian, 89.7%; with SK-OV-3 ovarian, 79.9%; in the test with IGROV1 ovarian it was 43.6%. For the same compound, the growth in the test with OVCAR-3 ovarian is 56.7%; with HS 578T breast, 52.2%; with NCI/ADR-RES ovarian it was 15.8%; with T-47D breast, 52.8%; in the test on BT-549 breast, 24.6%; in the test with MDA-MB-435 melanoma, -28% (active). The growth in the test on SW-620 colon is 29.2%; in the test with MCF7 breast, 26.4%; in the test on HCT-116 colon, 21.3%; with HCC-2998 colon, 85.2%; in the test with KM12 colon it was 28.9%.
Turning to `CC1=C/C(=N\N=C2/C=C(C)CC(C)(C)C2)CC(C)(C)C1`, the growth in the test with RPMI-8226 leukemia was 102%; in the test on OVCAR-8 ovarian, 95.2%; with OVCAR-5 ovarian, 107%; with OVCAR-4 ovarian, 106%; in the test on SK-OV-3 ovarian, 97%; in the test with IGROV1 ovarian, 103%. For the same compound, the growth in the test with OVCAR-3 ovarian is 112%; in the test on HS 578T breast it was 103%; with NCI/ADR-RES ovarian, 104%; in the test on T-47D breast, 97.3%; in the test with BT-549 breast, 112%; in the test on MDA-MB-435 melanoma, 108%. In addition, the growth is 106% in the test on SW-620 colon; 102% in the test with MCF7 breast; 98.1% in the test with HCT-116 colon; 94.5% in the test on HCC-2998 colon; 107% in the test with KM12 colon.
As for `CCOC(=O)c1c(C)nc2c(c1N)/C(=C/c1cccs1)C(=O)N2c1ccc(OC)cc1`, the growth in the test with RPMI-8226 leukemia was 74.5%; in the test on OVCAR-8 ovarian, 20.5%; in the test with OVCAR-5 ovarian, 102%; with OVCAR-4 ovarian, 13.9%; in the test on SK-OV-3 ovarian it was 36.6%; in the test with IGROV1 ovarian, 45.7%. Further, the growth with OVCAR-3 ovarian is 32.3%; with HS 578T breast, 25%; in the test with NCI/ADR-RES ovarian, 29%; in the test with T-47D breast, 19%; with BT-549 breast, 45.9%; in the test on MDA-MB-435 melanoma it was 59.9%. Also, the growth in the test with SW-620 colon is 67.6%; in the test on MCF7 breast it was 25%; with HCT-116 colon it was 20.9%; in the test on HCC-2998 colon, 80.7%; in the test with KM12 colon, 70.2%.

The values above are taken from PubChem BioAssay (NCI).
